Data reported in PubChem BioAssay AID652115 (Broad Institute, 2013).
Out of some 330,000 compounds screened, about 3,800 (1.2%) were called active. Cut-off read from the data, not from the text of the source: active = inhibition above about 15%; inconclusive = no clear call, values can overlap the other calls; inactive = below that. The full list was thinned out, with actives kept by preference.

The compounds below were run against NAD-dependent protein deacylase sirtuin-5, mitochondrial (Homo sapiens) (UniProt Q9NXA8) (assay: SIRT5 desuccinylase inhibitors, primary screen, biochemical, fluorescence imaging, single point, set 5 (AID 652115)). Conditions: Purified SirT5, succinyl-peptide AMC, trypsin-coupled fluorescence; at 15 µM; stronger effect = higher value.
NAD-dependent protein deacylase sirtuin-5, mitochondrial (Homo sapiens), sequence (Q9NXA8 whole entry, looked up): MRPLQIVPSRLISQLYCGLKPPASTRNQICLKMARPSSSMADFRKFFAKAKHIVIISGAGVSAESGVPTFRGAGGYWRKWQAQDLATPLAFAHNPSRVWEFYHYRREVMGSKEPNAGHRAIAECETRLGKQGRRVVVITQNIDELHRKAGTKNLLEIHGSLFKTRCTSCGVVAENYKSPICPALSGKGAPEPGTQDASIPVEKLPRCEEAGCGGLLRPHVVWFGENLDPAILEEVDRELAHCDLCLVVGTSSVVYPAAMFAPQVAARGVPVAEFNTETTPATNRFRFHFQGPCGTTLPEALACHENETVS

SMILES	inhibition
C[C@H]1CN([C@@H](C)CO)C(=O)Cc2cc(NC(=O)Cn3cnnn3)ccc2O[C@@H]1CN(C)Cc1ccc(-c2ccccc2)cc1	4.01% (inactive)
Cc1ccc(C(=O)NCC(=O)NC2CC2)cc1	-1.54% (inactive)
Cc1ccc(C(=O)N/C(=C\c2ccc(F)cc2)C(=O)NCCN2CCOCC2)cc1	-1.92% (inactive)
CCOc1ccccc1Nc1ccc(C(=O)O)cc1[N+](=O)[O-]	-0.287% (inactive)
C[C@@H]1CN([C@@H](C)CO)C(=O)c2cc(C#C[C@@H](C)O)cnc2O[C@H]1CN(C)CC1CCOCC1	-2.03% (inactive)
Cc1ccc(S(=O)(=O)Nc2ccc3c(c2)C(=O)N([C@@H](C)CO)C[C@@H](C)[C@H](CN(C)Cc2ccc(Cl)c(Cl)c2)OCCCC[C@@H](C)O3)cc1	17.4% (active)
CN1c2ccc(-c3ccccc3)cc2[C@H]2[C@H](CCN2C(=O)Cc2ccccn2)[C@H]1CO	21.9% (active)
COc1ccc(S(=O)(=O)Nc2cccc3c2O[C@@H](CN(C)Cc2ccc(-c4ccccc4)cc2)[C@H](C)CN([C@H](C)CO)C3=O)cc1	19.6% (active)
CO[C@H]1CN(C)C(=O)c2ccc(NC(=O)Nc3ccc(Cl)cc3)cc2OC[C@H](C)N(C(=O)Nc2c(C)noc2C)C[C@@H]1C	-0.008% (inactive)
CC(Sc1nnc(CNC(=O)c2ccccc2F)n1C)C(=O)Nc1nccs1 (stereo not given)	-2.13% (inactive)
Oc1cccc2cc(-c3ccncc3)cnc12	-0.877% (inactive)
C=CCOc1cccc(C2C(C(=O)c3ccc(C)o3)=C(O)C(=O)N2c2nnc(C)s2)c1 (stereo not given)	-0.578% (inactive)
O=C(Cc1ccncc1)N[C@H]1CC[C@H](CCn2cc(-c3ccccc3F)nn2)O[C@@H]1CO	25.2% (active)
CCCC#Cc1ccc([C@H]2[C@@H](CO)N3CCCCN(S(=O)(=O)CC)C[C@H]23)cc1	-3.78% (inactive)
C[C@@H]1CN([C@@H](C)CO)S(=O)(=O)c2ccc(C#CCC3CCCC3)cc2O[C@H]1CN(C)C(=O)CC1CC1	9.11% (inactive)
O=C([C@H]1[C@H](CO)[C@H]2Cn3c(ccc(C4=CCCCC4)c3=O)[C@@H]1N2)N1CCCCC1	-11.2% (inactive)
Cc1cc(C)cc(C(=O)NC2C(=O)N3C(C(=O)O)=C(CSc4nnc(C)s4)CSC23)c1 (stereo not given)	-0.622% (inactive)
C[C@H]1CN([C@@H](C)CO)C(=O)c2cccc(NS(=O)(=O)c3cccs3)c2O[C@H]1CN(C)Cc1ccc(C(=O)Nc2ccccc2N)cc1	5.63% (inactive)
CC(C)CC#Cc1ccc2c(c1)O[C@@H](CN(C)C(=O)Nc1ccccc1F)[C@@H](C)CN([C@@H](C)CO)S2(=O)=O	18.7% (active)
CO[C@@H](CN(C)C(=O)c1cnccn1)[C@@H](C)CN([C@@H](C)CO)S(=O)(=O)c1ccc(F)cc1	3.39% (inactive)
O=C([C@@H]1[C@@H](CO)[C@@H]2Cn3c(ccc(-c4ccccc4)c3=O)[C@H]1N2CCC(F)(F)F)N1CCCCC1	-29.7% (inactive)
COc1ccc(Cn2c(=S)[nH]c3cc(C(=O)N4CCCCC4)ccc3c2=O)cc1	16.6% (active)
O=S(=O)(NC1CC1)c1ccc2c3c(cccc13)CC2	-2.65% (inactive)
C[C@@H]1CN([C@@H](C)CO)C(=O)c2cc(-c3ccc(C#N)cc3)cnc2O[C@@H]1CN(C)Cc1cccnc1	-2.7% (inactive)
CO[C@@H]1CN(C)C(=O)c2cc(NC(=O)C3CC3)ccc2OC[C@@H](C)N(Cc2nccs2)C[C@@H]1C	-0.135% (inactive)

SMILES	inhibition
C[C@H]1CCCCO[C@@H](CN(C)C(=O)c2ccccc2)[C@@H](C)CN([C@@H](C)CO)C(=O)c2cc(NS(=O)(=O)c3ccccc3)ccc2O1	0.494% (inactive)
CO[C@H]1CN(C)C(=O)c2cc(NC(=O)c3cnccn3)ccc2OC[C@@H](C)N(CC2CC2)C[C@@H]1C	0.994% (inactive)
COc1ccc(CN(C)C[C@H]2Oc3c(NS(=O)(=O)c4ccc(Cl)cc4)cccc3C(=O)N([C@H](C)CO)C[C@H]2C)cc1	-3.94% (inactive)
CC(C)OCCCNC(=S)N1CCC(C(=O)c2ccc3c(c2)OCCO3)CC1	26.6% (active)
CC(C)NC(=O)N1[C@@H]2c3ccc(-c4ccc(F)cc4)c(=O)n3C[C@@H]2[C@@H](CO)[C@@H]1C(=O)N1CCOCC1	-2.98% (inactive)
COc1ccc2c3c(n(C)c2c1)[C@@H](CO)N(Cc1ccncc1)CC31CN(C(=O)C2CCC2)C1	2.18% (inactive)
COc1cc(/C=C2\C(=N)N3N=C(CC(=O)N4CCOCC4)SC3=NC2=O)cc(OC)c1OC	-5.1% (inactive)
O=C(C[C@H]1CC[C@H]2[C@@H](COC[C@H](O)CN2Cc2nccs2)O1)NCc1ccc(Oc2ccccc2)cc1	-0.449% (inactive)
O=C(C[C@@H]1C[C@H]2c3cc(NS(=O)(=O)c4ccc(F)cc4)ccc3O[C@H]2[C@H](CO)O1)NCCc1ccccc1	1.01% (inactive)
O=C1NC(c2ccncc2)Nc2sc3c(c21)CCCC3 (stereo not given)	15.5% (active)
CN(c1ccccc1)S(=O)(=O)c1ccc2[nH]c(=O)[nH]c2c1	-0.22% (inactive)
CCOC(=O)[C@]12CCCC=C1N(CCC1=CCCCC1)C(=O)[C@H](CC(=O)N1CCSCC1)C2	0.458% (inactive)
CC(C)CCC(C)NC(=O)c1ccc2nccnc2c1 (stereo not given)	7.36% (inactive)
O=C(C[C@H]1CC[C@H]2[C@@H](COC[C@@H](O)CN2C(=O)Nc2ccc(C(F)(F)F)cc2)O1)NC1Cc2ccccc2C1	-1.39% (inactive)
COc1ccc(C(=O)OCC(=O)c2ccc(C)c(S(=O)(=O)N3CCOCC3)c2)cc1OC	25.2% (active)
Cc1cc([N+](=O)[O-])ccc1NC1CCCC1	21.2% (active)
COc1ccc(S(=O)(=O)Nc2ccc3c(c2)C(=O)N([C@@H](C)CO)C[C@H](C)[C@H](CN(C)S(=O)(=O)c2ccc(F)cc2)OCCCC[C@@H](C)O3)cc1	11.3% (inactive)
O=C(Cc1ccccc1)N1C[C@H]2[C@@H](c3ccccc31)[C@H](CO)N2C(=O)c1ccc(F)cc1	0.689% (inactive)
O=C(c1cccnc1)N1CC(=O)N2[C@H](C1)[C@H](c1ccc(-c3ccccc3F)cc1)[C@@H]2CO	-2.3% (inactive)
CCCN(C)C[C@H]1Oc2ncc(C#CCOC)cc2C(=O)N([C@@H](C)CO)C[C@H]1C	0.664% (inactive)
CCNC(=O)C[C@@H]1CC[C@@H]2[C@@H](COc3ccc(NC(C)=O)cc3C(=O)N2C)O1	1.4% (inactive)
Cc1noc(C)c1S(=O)(=O)N(C)C[C@@H]1OCCCC[C@@H](C)Oc2ccc(NC(=O)c3ccccc3)cc2C(=O)N([C@H](C)CO)C[C@H]1C	0.24% (inactive)
COc1ccc(Br)cc1/C=N/Nc1ccc(S(=O)(=O)Nc2ccccc2C(=O)O)cc1[N+](=O)[O-]	47.2% (active)
COc1ccccc1CNC(=O)C[C@H]1C[C@@H]2c3cc(NC(=O)Nc4ccccc4F)ccc3O[C@@H]2[C@H](CO)O1	-5.72% (inactive)
CCCN1[C@@H]2c3ccc(C4=CCCC4)c(=O)n3C[C@@H]2[C@@H](CO)[C@@H]1C(=O)NCc1ccccn1	-0.978% (inactive)
